Assay outcomes from PubChem BioAssay.
IMPase Li cell = IMPase inhibition in cells with lithium potentiation. CHO-M1 cells, IP1 TR-FRET (IP-One), carbachol + lithium. 0.35% of 210,000 active. Potency, µM (series often up to 59.4 µM), for inactives: at the top dose activity, negative = IMPase inhibition, usual class: inhibitors;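 note: IP1 builds up when IMPase is blocked and the TR-FRET signal falls; potency is the fitted concentration of half-maximal effect; plate controls were basal vehicle for no effect and high inhibitor control for full effect; nearly all actives have a fitted effect of over 50% in size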
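Readout is a homogeneous TR-FRET IP1 immunoassay (Ex 320, Em 665 and 620), where raised cytosolic IP1 lowers signal. Cells were CHO-M1 treated 30 min at 37C with test compounds plus a little lithium; AC50 values came from Hill-equation fitting.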
HPGD inh = blocks human HPGD enzyme activity; P15428; purified HPGD, NADH fluorescence kinetic, PGE2 substrate; Potency, µM, for inactives: top-dose activity change, negative = inhibition, usual class: inhibitors; 4.3% of 150,000 active; active = well fitted inhibition curve with a large enough effect, not every such curve was filed as active; inconclusive = small, poorly fitted or top-dose-only effect, or another doubt; inactive = no such curve, though single readings can be large or run the other way; note: potency is the fitted concentration of half-maximal effect
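20 nM HPGD preincubated 15 min at room temperature with compound in 50 mM Tris-HCl pH 8, 0.01% Tween 20. Started with 1 mM NAD+ and 30 uM prostaglandin E2; NADH fluorescence (360/450 nm) read 5 times over 30-s intervals, last minus first.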
ALOX12 inhib = inhibitors of human 12-lipoxygenase (ALOX12) | P18054 | purified 12-hLO, xylenol orange hydroperoxide absorbance | Potency, µM (top dose mostly 57.1 µM), for inactives: at the highest dose activity change, negative = inhibition, most hits filed as inhibitors | 0.12% of 150,000 active | AID 1452; note: potency is the fitted concentration of half-maximal effect; nearly all actives have a fitted effect of over 55% in size
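Lipoxygenase turnover measured by absorbance at 573 and 405 nm after Fe-XO development. Human 12hLO 150 nM, arachidonate 40 uM, pH 7.0 Hepes buffer with detergent; 15 min compound preincubation, 30 min reaction.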
ALOX15B inhib = inhibitors of human 15-lipoxygenase 2 (ALOX15B). O15296. purified 15hLO-2, xylenol orange hydroperoxide absorbance. Potency, µM (doses to about 57.1 µM), inactives show at the highest dose activity change, negative = inhibition, hits mostly inhibitors. 0.56% of 110,000 active; note: potency is the fitted concentration of half-maximal effect; nearly all actives have a fitted effect of over 60% in size
Target sequence (O15296 whole entry, looked up): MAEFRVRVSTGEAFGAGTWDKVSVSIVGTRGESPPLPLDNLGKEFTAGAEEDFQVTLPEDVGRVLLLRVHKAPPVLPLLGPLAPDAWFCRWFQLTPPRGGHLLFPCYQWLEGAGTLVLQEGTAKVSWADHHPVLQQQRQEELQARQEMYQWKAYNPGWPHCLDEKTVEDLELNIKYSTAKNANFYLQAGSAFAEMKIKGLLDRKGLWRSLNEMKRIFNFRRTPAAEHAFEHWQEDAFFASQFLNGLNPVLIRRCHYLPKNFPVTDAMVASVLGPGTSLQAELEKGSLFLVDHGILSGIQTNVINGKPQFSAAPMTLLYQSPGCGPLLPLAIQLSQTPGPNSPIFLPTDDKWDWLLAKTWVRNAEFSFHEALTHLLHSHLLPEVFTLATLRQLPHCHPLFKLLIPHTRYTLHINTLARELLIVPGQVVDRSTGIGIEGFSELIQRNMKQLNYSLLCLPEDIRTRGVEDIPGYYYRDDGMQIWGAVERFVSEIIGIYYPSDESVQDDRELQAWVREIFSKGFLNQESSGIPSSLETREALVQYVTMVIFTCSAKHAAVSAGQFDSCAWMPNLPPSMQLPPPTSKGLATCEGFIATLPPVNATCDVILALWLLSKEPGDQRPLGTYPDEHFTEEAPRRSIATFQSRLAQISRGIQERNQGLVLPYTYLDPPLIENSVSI
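Purified human 15hLO-2 (50 nM final) preincubated with compounds 15 min at room temperature in 25 mM Hepes pH 7.5, 0.01% Triton X-100, then 45 uM arachidonic acid added for 90 min; hydroperoxide detected via ferrous/xylenol orange, 573/405 nm absorbance ratio.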
PNC inhibitor = blocks assembly of the perinucleolar compartment | PC3M PTB-GFP, PNC prevalence imaging, 16 h; active compounds read low | activity change (PNC), negative = inhibition, % at 10 µM | 3.1% of 140,000 active;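 active = readout at or below -70, meaning at least 70% loss of cells showing the perinucleolar compartment, a nuclear body marking cancer cells; inconclusive = readout between -30 and a set limit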;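 note: plate controls were DMSO wells for no effect and camptothecin positive control wells for full effect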
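Read-out is percentage of cells bearing a perinucleolar compartment, from automated 20x imaging of fixed, Hoechst-stained PC3M PTB-GFP cells. Cells were seeded 4 h, then exposed 16 h to compound (23 nl of library stock) in duplicate plates.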
IMPase cell inh = cell-permeable inhibitors of inositol monophosphatase (IMPase); CHO-M1 cells, IP1 accumulation, HTRF TR-FRET ratio; inhibition (IP1 accumulation), % at 46.1 µM; 120,000 tested, under 10 active; AID 901; active = well fitted curve in the direction sought with a large enough effect in the signal ratio, not every such curve was filed as active; inconclusive = small, poorly fitted or top-dose-only effect, or a change in a side signal; inactive = no such curve, though single readings can be large or run the other way; the % refers to the signal ratio;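 note: cells stimulated with carbachol in lithium chloride buffer; plate controls were DMSO basal wells for no effect and reference inhibitor wells for full effect; higher means more IMPase inhibition seen as more IP1 and lower FRET ratio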
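Measured: the HTRF emission ratio (665/620 nm) plus the 620 nm donor channel, each fitted to the Hill equation to give AC50. Cells were CHO-M1 given compounds up to 46 uM and a 30 min carbachol stimulation at 37C.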
The depositor's hits bear a star; ? = inconclusive; nt = no result shown; [ ] = another dose, or the depositor's remark. Sampled rows, rich in hits. Any-hit rate of the full collection: about 5.3%. Unless noted, calls come from the whole dose curve; as a rule, active = well fitted curve in the direction sought with a large enough effect; inconclusive = small, poorly fitted or top-dose-only effect, or another doubt; inactive = no such curve, though single readings can be large; an effect the other way counts as inactive or inconclusive. Unless noted, % is set by controls: 0 for no effect and ±100 for the full control effect.

SMILES	IMPase Li cell	HPGD inh	ALOX12 inhib	ALOX15B inhib	PNC inhibitor	IMPase cell inh
Cc1ccc(CSc2nnc(-c3cccs3)n2C)cc1	5%	-13%	4%	nt	-100*	-3
Cc1oc(-c2ccc(Cl)cc2)cc1-c1nn2c(-c3ccoc3C)nnc2s1	21%[38.3 µM]	25µM*	-16%	-23%	48	2
O=C(CCSCc1cccc(Cl)c1)NCCC1=CCCCC1	-2%	?	-8%	nt	-2	10
COc1ccc(-n2c(CN3CCN(c4ccccn4)CC3)nc3ccc([N+](=O)[O-])cc3c2=O)c(OC)c1	10%	nt	nt	nt	nt	nt
O=C(CSc1cn(Cc2ccccc2)c2ccccc12)NCc1ccc(F)cc1	-7%	-8%	1%	nt	60	nt
Cn1c2c(c(=O)n(C)c1=O)C(C(F)(F)F)(C(F)(F)F)N=C(c1ccc(Cl)cc1)N2	21%[38.3 µM]	-9%	1%	-6%	30	6
O=C(OCC(=O)C12CC3CC(CC(C3)C1)C2)c1cccnc1Cl	1%	-4%	-7%	nt	-3	nt
Cc1oncc1C(=S)Nc1ccccc1	-10%[38.3 µM]	-16%	1%	-12%	-92*	2
CCC(C)C(NC(=O)OC(C)(C)C)C(=O)NC(Cc1ccccc1)C(=O)OC (configuration not stated)	16%[38.3 µM]	-1%	-1%	1%	?	-2
COC(=O)CN=Cc1c(C)[nH]n(-c2ccccc2)c1=O	-4%	nt	nt	nt	nt	nt
CCCCCNC(=O)CCCCn1c(=O)[nH]c2cc(OCC)c(OCC)cc2c1=O	-2%[38.3 µM]	-16%	-5%	-12%	?	-2
Cc1cc(/C=N/NC(=O)C(=O)NCc2ccccn2)c(C)n1-c1ccccc1	-3%	2%	-3%	nt	22	nt
C=CCn1c(NC(=O)c2ccc(Br)o2)c(S(=O)(=O)c2ccccc2)c2nc3ccccc3nc21	10µM*	?	-25%	?	-16	-19
Cc1ccc(OCC(=O)NC2CCCC2)c(C)c1	-6%[38.3 µM]	28µM*	-2%	-3%	?	2
CCc1cccc(CC)c1N(COC)C(=O)Cn1c(C)nc2ccccc21	nt	nt	nt	nt	nt	9
O=C(NCc1ccccn1)C1C2C=CC(C2)C1C(=O)Nc1ccc(F)cc1 (configuration not stated)	5%	16µM*	2%	nt	14	10
CC(CCc1ccccc1)NC(=O)CSc1ccccn1 (configuration not stated)	3%	nt	nt	nt	nt	nt
Cc1c(Br)c([N+](=O)[O-])nn1CCCC(=O)Nc1sc2c(c1C(N)=O)CCC(C)C2 (configuration not stated)	17%	11µM*	-4%	nt	?	nt
CCn1c2ccccc2n2c(=O)c(=O)n(CC(=O)Nc3ccc(C(C)C)cc3)nc12	-16%	?	1%	nt	34	nt
CCOC(=O)c1ccc(-n2c(C)ccc2C)cc1	5%	?	-6%	nt	46	nt
CN(C)c1nc(OCCNC(=O)Nc2ccccc2)nc(N2CCOCC2)n1	19%[38.3 µM]	-4%	6%	-4%	1	-5
CC1CCCN(C(C(=O)NC2CCCCC2)c2cc3c(cc2[N+](=O)[O-])OCO3)C1 (configuration not stated)	-6%	32µM*	?	nt	18	nt
CC1CCCN(C(=O)c2ccc3c(=O)n(Cc4ccc5c(c4)OCO5)c(=S)[nH]c3c2)C1 (configuration not stated)	-3%[38.3 µM]	5µM*	-16%	-17%	6	9
Fc1ccc(CSc2ncnc3c2oc2ccccc23)cc1	?	?	0%	nt	49	nt
CCCCCCn1c(=O)[nH]c2nc3cc(N)ccc3nc2c1=O	nt	nt	-24%	nt	-11	-16
SMILES	IMPase Li cell	HPGD inh	ALOX12 inhib	ALOX15B inhib	PNC inhibitor	IMPase cell inh
Cc1ccc(-c2csc(N(C)C(=O)c3c(C)nn(-c4ccccc4)c3Cl)n2)cc1	29%[38.3 µM]	-17%	4%	-18%[11.4 µM]	-99*	-2[1.84 µM]
COc1ccccc1NS(=O)(=O)c1cc(NC(=O)c2cccs2)ccc1N1CCCC1	3%	8.9µM*	0%	nt	24	nt
Cc1ccc(S(=O)(=O)N2C(=O)C(c3ccccc3)SC2=Nc2ccccc2)cc1 (configuration not stated)	10%[38.3 µM]	10µM*	8%	-26%	22	3
O=C(COc1ccc(Br)cc1Br)NC1CCCC1	-8%	nt	nt	nt	nt	nt
COc1ccc(-c2ccccc2)cc1NCc1ccc(OC)c(OC)c1	12%	?	-5%	nt	22	nt
O=C(CNC(=O)c1ccc2c(c1)OCCO2)N/N=C/c1cccc(Br)c1	31%	nt	nt	nt	nt	nt
CCCOC(=O)CSC1=C(C#N)C(c2ccccc2OC)C(C#N)C(=O)N1 (configuration not stated)	24%[38.3 µM]	-14%	-19%	-4%	-97*	-9
COC(=O)[C@@]1(Cc2ccc(F)cc2)[C@H]2c3cc(C(=O)N4CCCC4)n(Cc4ccc(C)c(F)c4F)c3C[C@H]2CN1C(=O)c1ccccc1	11%	-15%	-2%	20%	nt	nt
CCc1ccc(N2C(=O)CC(NNc3nc4ccccc4s3)C2=O)cc1 (configuration not stated)	4%	-11%	-1%	nt	?	0
CCC(Sc1nc2c(c(=O)n1CC)SC(C)C2)C(=O)OC (configuration not stated)	35%[38.3 µM]	-12%	-4%	0%	?	5
FC(F)(F)c1cccc(-c2ccn3ncnc3n2)c1	1%	nt	nt	nt	nt	nt
COc1cc(/C=N\n2nnnc2N)ccc1OCc1ccc(F)cc1	-2%[38.3 µM]	?	-7%	-7%	25	-1
O=C(Nc1cccc(Oc2ccc3c(c2)C(=O)NC3=O)c1)c1cccs1	9%	14µM*	-1%	nt	15	-6
Cc1ccc(-c2cnn(-c3cccc([N+](=O)[O-])c3)c2N)cc1	-1%[38.3 µM]	35µM*	-4%	-3%	-87*	0
O=C(Nc1ccc(OCc2ccccc2)cc1)c1cccnc1	27%[38.3 µM]	-19%	1%	4%	-112*	8
